Reference: the supplement of paper PMC10849652
Of roughly 8,800 targets only a part is listed; those with a hit were picked by preference. About 0.5% of all pairs of compound and target were hits.

Legend:
Assay in all cases: log2 fold change, soluble protein after heating vs DMSO (PISA); higher = thermal stabilisation; K562 lysate, 10 uM; active = over 0.2 and 3.5 SD of the protein, either way, in both replicates (recomputed)
[1] = compound: Cc1cn(-c2cc(NC(=O)c3ccc(C)c(Nc4nccc(-c5cccnc5)n4)c3)cc(C(F)(F)F)c2)cn1 [nilotinib]
Method in brief: (§1)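 A 30 min treatment with 10 μM compound was applied to crude K562 extract at 1 mg/mL protein in PBS pH 7.4 with 1 mM MgCl2. Heating for 3 min spanned 48°C-58°C, after which aliquots were pooled, adjusted to 0.5% NP-40 at 4°C and spun at 21,000xg for 90 min. TMTpro 16plex LC-MS/MS of the supernatant, with channel sums equalised, gave values recorded as log-two fold change in thermal stability against solvent controls, from duplicates.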

[2] = compound: Cc1nc(Nc2n[nH]c3c2CN(C(=O)N[C@H](CN(C)C)c2ccccc2)C3(C)C)c2sccc2n1
Method in brief: as §1

[3] = compound: Cc1nc(Nc2ncc(C(=O)Nc3c(C)cccc3Cl)s2)cc(N2CCN(CCO)CC2)n1 [dasatinib]
Method in brief: as §1

[4] = compound: Cc1ncc(-c2ccnc(Nc3ccc(S(C)(=O)=O)cc3)n2)n1C(C)C
Method in brief: as §1

[5] = compound: Cn1cc(-c2ccc3c(c2)CCN3C(=O)Cc2cccc(C(F)(F)F)c2)c2c(N)ncnc21
Method in brief: as §1

[6] = compound: Cn1cc(CNCC2CCN(c3ncc(C(=O)NO)cn3)CC2)c2ccccc21 [quisinostat]
Method in brief: as §1

[7] = compound: Cn1cncc1[C@@](N)(c1ccc(Cl)cc1)c1ccc2c(c1)c(-c1cccc(Cl)c1)cc(=O)n2C [tipifarnib]
Method in brief: as §1

[8] = compound: NC(=O)Nc1cc(-c2cccc(F)c2)sc1C(=O)N[C@H]1CCCNC1
Method in brief: as §1

[9] = compound: NC(=O)c1cnc(N[C@@H]2CCCC[C@@H]2N)nc1Nc1cccc(-n2nccn2)c1
Method in brief: as §1

[10] = compound: NC1(c2ccc(-c3nc4ccn5c(=O)[nH]nc5c4cc3-c3ccccc3)cc2)CCC1
Method in brief: as §1

[11] = compound: NCC(=O)Nc1ccc(-n2nc(C(F)(F)F)cc2-c2ccc3c(ccc4ccccc43)c2)cc1
Method in brief: as §1

[12] = compound: O=C(CCCCCCC(=O)Nc1ccccc1)NO [vorinostat]
Method in brief: as §1

[13] = compound: O=C(O)c1ccc2c(c1)nc(Nc1cccc(Cl)c1)c1ccncc12 [silmitasertib]
Method in brief: as §1

[14] = compound: O=C1NC(=O)C(c2cnc3ccccn23)=C1c1cn2c3c(cc(F)cc13)CN(C(=O)N1CCCCC1)CC2
Method in brief: as §1

[15] = compound: c1cn2cc(-c3ccc4cn[nH]c4c3)nc(Nc3ccc(N4CCOCC4)cc3)c2n1 [entospletinib]
Method in brief: as §1

UniProt Q9UGJ1, sequence (Q9UGJ1 whole entry, looked up): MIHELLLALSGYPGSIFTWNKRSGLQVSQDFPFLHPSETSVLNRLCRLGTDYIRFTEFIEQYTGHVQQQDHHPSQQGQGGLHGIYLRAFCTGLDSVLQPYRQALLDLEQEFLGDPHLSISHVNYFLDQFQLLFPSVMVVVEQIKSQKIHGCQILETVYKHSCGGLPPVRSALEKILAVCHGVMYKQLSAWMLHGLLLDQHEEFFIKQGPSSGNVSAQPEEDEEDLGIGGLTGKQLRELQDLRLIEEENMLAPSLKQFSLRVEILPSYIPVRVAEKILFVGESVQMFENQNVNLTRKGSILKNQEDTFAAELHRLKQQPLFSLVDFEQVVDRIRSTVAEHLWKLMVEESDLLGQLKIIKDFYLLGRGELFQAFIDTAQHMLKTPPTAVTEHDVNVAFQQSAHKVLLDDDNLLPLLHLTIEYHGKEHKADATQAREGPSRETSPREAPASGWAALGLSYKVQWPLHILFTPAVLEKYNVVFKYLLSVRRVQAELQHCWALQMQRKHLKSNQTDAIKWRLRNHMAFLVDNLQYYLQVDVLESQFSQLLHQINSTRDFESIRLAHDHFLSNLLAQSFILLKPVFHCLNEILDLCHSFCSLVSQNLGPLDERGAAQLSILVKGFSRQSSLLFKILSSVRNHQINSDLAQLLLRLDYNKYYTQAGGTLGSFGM
UniProt Q01085, sequence (Q01085 whole entry, looked up): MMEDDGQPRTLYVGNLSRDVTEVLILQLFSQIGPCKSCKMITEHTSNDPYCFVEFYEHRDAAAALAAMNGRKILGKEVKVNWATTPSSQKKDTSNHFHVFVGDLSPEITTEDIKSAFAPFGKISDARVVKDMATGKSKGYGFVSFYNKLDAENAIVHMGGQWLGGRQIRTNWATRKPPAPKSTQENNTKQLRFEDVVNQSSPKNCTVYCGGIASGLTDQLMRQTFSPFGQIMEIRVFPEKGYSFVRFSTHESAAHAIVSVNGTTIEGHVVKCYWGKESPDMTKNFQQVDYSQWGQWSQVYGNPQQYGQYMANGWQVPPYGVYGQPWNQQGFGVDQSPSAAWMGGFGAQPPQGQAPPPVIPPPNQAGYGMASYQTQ
UniProt Q12800, sequence (Q12800 whole entry, looked up): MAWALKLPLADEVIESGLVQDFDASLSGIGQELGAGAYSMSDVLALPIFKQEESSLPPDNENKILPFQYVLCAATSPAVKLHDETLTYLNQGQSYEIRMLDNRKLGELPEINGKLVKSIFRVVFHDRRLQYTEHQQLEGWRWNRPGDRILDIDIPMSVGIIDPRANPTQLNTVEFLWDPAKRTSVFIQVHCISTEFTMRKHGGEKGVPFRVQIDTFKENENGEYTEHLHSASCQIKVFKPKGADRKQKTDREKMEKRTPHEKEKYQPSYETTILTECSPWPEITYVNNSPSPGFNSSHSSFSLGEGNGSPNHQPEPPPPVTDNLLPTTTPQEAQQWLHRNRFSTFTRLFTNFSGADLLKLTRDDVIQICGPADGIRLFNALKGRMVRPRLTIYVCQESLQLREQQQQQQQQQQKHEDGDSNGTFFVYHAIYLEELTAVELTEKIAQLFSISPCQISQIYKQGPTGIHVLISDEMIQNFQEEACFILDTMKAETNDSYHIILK
UniProt Q6PJ69, sequence (Q6PJ69 whole entry, looked up): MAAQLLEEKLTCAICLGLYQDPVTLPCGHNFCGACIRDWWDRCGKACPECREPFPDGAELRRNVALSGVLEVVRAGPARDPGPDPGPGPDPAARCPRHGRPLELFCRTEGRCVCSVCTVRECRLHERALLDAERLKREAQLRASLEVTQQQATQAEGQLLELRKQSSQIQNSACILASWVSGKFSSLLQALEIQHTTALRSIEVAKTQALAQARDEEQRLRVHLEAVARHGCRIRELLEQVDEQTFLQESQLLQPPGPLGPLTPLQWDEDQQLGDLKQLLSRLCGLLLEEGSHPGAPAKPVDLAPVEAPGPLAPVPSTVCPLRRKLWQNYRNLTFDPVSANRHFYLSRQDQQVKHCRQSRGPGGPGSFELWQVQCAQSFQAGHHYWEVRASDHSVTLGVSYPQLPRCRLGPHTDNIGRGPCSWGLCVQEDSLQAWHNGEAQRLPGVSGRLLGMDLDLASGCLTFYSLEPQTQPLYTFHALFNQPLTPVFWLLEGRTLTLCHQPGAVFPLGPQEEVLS
UniProt Q8NG68, sequence (Q8NG68 whole entry, looked up): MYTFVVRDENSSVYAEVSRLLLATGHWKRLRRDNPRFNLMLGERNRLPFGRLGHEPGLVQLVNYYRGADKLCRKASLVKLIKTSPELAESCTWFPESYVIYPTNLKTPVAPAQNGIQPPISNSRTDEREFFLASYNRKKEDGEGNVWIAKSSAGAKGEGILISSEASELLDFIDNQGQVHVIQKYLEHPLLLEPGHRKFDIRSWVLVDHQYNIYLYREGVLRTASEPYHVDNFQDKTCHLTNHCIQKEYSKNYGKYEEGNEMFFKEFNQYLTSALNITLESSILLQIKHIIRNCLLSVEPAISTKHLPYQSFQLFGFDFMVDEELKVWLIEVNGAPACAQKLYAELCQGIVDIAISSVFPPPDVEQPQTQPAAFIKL
UniProt P07437, sequence (P07437 whole entry, looked up): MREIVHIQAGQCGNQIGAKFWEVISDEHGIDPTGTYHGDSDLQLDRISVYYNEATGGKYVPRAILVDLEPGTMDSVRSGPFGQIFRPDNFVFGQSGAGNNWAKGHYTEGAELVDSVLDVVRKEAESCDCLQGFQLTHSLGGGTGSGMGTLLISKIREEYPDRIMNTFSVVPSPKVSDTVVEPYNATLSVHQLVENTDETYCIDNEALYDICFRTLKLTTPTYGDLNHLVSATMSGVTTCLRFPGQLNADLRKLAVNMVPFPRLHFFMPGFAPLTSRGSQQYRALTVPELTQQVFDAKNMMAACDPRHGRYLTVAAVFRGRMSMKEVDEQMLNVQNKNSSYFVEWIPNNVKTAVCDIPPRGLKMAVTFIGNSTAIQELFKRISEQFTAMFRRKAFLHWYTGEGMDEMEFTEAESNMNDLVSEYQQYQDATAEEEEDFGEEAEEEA
UniProt Q96Q05, sequence (Q96Q05 whole entry, looked up): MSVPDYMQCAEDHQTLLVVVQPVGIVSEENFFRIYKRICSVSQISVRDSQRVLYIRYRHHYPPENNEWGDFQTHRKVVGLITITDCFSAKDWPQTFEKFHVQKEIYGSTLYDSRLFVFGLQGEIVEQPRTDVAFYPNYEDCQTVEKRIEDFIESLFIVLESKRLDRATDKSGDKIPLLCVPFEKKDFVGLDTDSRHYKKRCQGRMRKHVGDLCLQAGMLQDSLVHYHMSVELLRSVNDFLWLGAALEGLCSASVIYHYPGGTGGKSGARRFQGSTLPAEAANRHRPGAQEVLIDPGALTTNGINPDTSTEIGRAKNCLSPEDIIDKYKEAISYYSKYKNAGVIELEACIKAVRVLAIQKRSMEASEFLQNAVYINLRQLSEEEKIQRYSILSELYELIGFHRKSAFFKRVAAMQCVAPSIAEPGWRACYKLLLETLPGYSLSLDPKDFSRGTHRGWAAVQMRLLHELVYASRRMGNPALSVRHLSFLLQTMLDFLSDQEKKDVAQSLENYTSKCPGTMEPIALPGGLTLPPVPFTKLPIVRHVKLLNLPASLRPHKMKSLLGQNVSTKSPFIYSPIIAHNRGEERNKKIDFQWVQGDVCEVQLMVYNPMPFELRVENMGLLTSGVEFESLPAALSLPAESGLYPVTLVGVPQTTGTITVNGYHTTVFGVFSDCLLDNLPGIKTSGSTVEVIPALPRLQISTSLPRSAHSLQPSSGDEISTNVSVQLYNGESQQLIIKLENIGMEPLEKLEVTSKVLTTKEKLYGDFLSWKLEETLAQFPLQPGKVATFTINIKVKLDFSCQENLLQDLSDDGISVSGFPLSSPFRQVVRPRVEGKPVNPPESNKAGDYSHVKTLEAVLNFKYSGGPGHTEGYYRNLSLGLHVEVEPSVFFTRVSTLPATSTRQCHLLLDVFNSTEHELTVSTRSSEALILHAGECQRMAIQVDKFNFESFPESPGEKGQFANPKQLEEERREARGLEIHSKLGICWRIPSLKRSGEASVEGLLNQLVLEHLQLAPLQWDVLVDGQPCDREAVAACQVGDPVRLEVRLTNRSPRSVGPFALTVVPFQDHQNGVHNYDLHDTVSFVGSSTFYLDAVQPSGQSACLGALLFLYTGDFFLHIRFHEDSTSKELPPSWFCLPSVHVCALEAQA
UniProt P42166, sequence (P42166 whole entry, looked up): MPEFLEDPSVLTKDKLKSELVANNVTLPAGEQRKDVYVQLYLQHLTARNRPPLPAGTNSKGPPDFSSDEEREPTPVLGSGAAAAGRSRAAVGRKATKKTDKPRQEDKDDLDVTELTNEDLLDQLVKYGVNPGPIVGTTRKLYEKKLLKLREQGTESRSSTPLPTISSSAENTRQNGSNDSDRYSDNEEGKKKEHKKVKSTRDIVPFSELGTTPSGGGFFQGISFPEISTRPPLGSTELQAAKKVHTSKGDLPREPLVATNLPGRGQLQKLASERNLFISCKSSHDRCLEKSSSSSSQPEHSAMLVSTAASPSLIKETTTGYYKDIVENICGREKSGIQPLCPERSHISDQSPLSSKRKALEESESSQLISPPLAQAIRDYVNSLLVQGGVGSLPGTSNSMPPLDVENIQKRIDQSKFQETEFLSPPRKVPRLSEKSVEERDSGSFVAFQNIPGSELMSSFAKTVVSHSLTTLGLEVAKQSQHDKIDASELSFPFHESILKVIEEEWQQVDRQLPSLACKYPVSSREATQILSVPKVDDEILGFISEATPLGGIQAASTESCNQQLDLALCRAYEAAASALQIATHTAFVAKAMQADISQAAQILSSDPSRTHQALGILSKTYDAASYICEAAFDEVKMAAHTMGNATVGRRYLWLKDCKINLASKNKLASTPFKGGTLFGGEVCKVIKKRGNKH
UniProt P04183, sequence (P04183 whole entry, looked up): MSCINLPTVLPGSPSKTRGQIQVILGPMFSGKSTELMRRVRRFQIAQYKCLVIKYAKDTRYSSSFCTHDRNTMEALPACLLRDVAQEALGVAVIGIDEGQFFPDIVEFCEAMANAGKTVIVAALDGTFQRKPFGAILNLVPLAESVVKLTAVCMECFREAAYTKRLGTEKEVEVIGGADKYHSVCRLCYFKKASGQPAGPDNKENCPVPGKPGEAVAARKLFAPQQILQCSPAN

Target | log2 fold change [1] | log2 fold change [2] | log2 fold change [3] | log2 fold change [4] | log2 fold change [5] | log2 fold change [6] | log2 fold change [7] | log2 fold change [8] | log2 fold change [9] | log2 fold change [10] | log2 fold change [11] | log2 fold change [12] | log2 fold change [13] | log2 fold change [14] | log2 fold change [15]
TRAPPC10 (UniProt P48553) | 0.008 (inactive) | 0 (inactive) | 0.011 (inactive) | -0.003 (inactive) | 0.02 (inactive) | -0.006 (inactive) | 0.011 (inactive) | 0.035 (inactive) | 0.026 (inactive) | -0.05 (inactive) | 0.015 (inactive) | -0.248 (active) | 0.005 (inactive) | 0.049 (inactive) | 0 (inactive)
TNIK isoform 4 (UniProt Q9UKE5) | -0.019 (inactive) | 0.087 (inactive) | 0.203 (inactive) | 0.11 (inactive) | -0.011 (inactive) | -0.198 (inactive) | -0.022 (inactive) | 0.483 (active) | 0.08 (inactive) | -0.021 (inactive) | -0.019 (inactive) | -0.135 (inactive) | 0.004 (inactive) | -0.114 (inactive) | 0.208 (inactive)
THADA (UniProt Q6YHU6) | 0.009 (inactive) | 0.012 (inactive) | -0.048 (inactive) | 0.008 (inactive) | 0.027 (inactive) | -0.115 (inactive) | -0.011 (inactive) | 0.053 (inactive) | 0.007 (inactive) | 0.002 (inactive) | 0.009 (inactive) | -0.456 (active) | 0.013 (inactive) | 0.015 (inactive) | 0.006 (inactive)
TCP11L1 (UniProt Q9NUJ3) | 0.062 (inactive) | -0.114 (inactive) | -0.034 (inactive) | -0.035 (inactive) | 0.01 (inactive) | -0.055 (inactive) | -0.003 (inactive) | 0.051 (inactive) | -0.022 (inactive) | 0.028 (inactive) | 0 (inactive) | -0.317 (active) | -0.043 (inactive) | 0.006 (inactive) | 0.019 (inactive)
TK1 (UniProt P04183) | -0.009 (inactive) | 0.002 (inactive) | 0.004 (inactive) | 0.003 (inactive) | -0.009 (inactive) | -0.03 (inactive) | 0.015 (inactive) | -0.005 (inactive) | -0.043 (inactive) | -0.003 (inactive) | 0.04 (inactive) | -0.028 (inactive) | -0.001 (inactive) | 0.014 (inactive) | 0.035 (inactive)
TRIP12 isoform 2 (UniProt Q14669) | -0.019 (inactive) | 0.011 (inactive) | 0.003 (inactive) | 0.001 (inactive) | 0.039 (inactive) | -0.065 (inactive) | -0.017 (inactive) | 0.057 (inactive) | 0.016 (inactive) | 0.003 (inactive) | -0.057 (inactive) | -0.266 (active) | 0.03 (inactive) | 0.005 (inactive) | -0.002 (inactive)
TPM1 (UniProt H7BYY1) | 0.014 (inactive) | -0.111 (inactive) | -0.023 (inactive) | 0.028 (inactive) | 0.02 (inactive) | 0.101 (inactive) | 0.059 (inactive) | -0.017 (inactive) | 0.013 (inactive) | 0.033 (inactive) | 0.057 (inactive) | 0.136 (inactive) | -0.024 (inactive) | -0.049 (inactive) | 0.008 (inactive)
TIAL1 isoform 2 (UniProt Q01085) | -0.603 (active) | -0.013 (inactive) | 0.025 (inactive) | -0.015 (inactive) | 0.028 (inactive) | 0.039 (inactive) | -0.037 (inactive) | -0.016 (inactive) | 0.004 (inactive) | 0.033 (inactive) | -0.001 (inactive) | 0.041 (inactive) | 0.023 (inactive) | -0.049 (inactive) | 0.028 (inactive)
UCHL5 isoform 3 (UniProt Q9Y5K5) | 0.016 (inactive) | -0.008 (inactive) | 0.01 (inactive) | 0.001 (inactive) | 0.006 (inactive) | -0.01 (inactive) | -0.005 (inactive) | 0.013 (inactive) | -0.031 (inactive) | 0.003 (inactive) | 0.004 (inactive) | -0.081 (inactive) | 0 (inactive) | -0.009 (inactive) | -0.003 (inactive)
TSFM (UniProt P43897) | -0.013 (inactive) | 0.021 (inactive) | -0.034 (inactive) | -0.028 (inactive) | 0.017 (inactive) | -0.016 (inactive) | 0.002 (inactive) | 0.002 (inactive) | 0.037 (inactive) | -0.026 (inactive) | 0.002 (inactive) | -0.261 (active) | 0.043 (inactive) | 0.035 (inactive) | -0.014 (inactive)
TYMS (UniProt P04818) | 0.012 (inactive) | -0.032 (inactive) | -0.023 (inactive) | -0.015 (inactive) | 0.01 (inactive) | -0.001 (inactive) | -0.02 (inactive) | 0.034 (inactive) | 0.015 (inactive) | -0.032 (inactive) | -0.02 (inactive) | -0.231 (active) | 0.009 (inactive) | -0.005 (inactive) | 0.031 (inactive)
TUBB (UniProt P07437) | 0.067 (inactive) | 0.016 (inactive) | -0.043 (inactive) | -0.001 (inactive) | -0.011 (inactive) | 0.004 (inactive) | 0.022 (inactive) | 0.048 (inactive) | -0.022 (inactive) | -0.003 (inactive) | 0.025 (inactive) | -0.529 (active) | 0.009 (inactive) | 0.032 (inactive) | -0.018 (inactive)
TFCP2 (UniProt Q12800) | 0.042 (inactive) | 0.023 (inactive) | -0.015 (inactive) | 0.023 (inactive) | 0.02 (inactive) | -0.072 (inactive) | -0.022 (inactive) | 0.066 (inactive) | 0.066 (inactive) | -0.059 (inactive) | -0.072 (inactive) | -0.465 (active) | 0.045 (inactive) | 0.029 (inactive) | 0.051 (inactive)
TUBGCP4 (UniProt Q9UGJ1) | -0.028 (inactive) | 0.008 (inactive) | -0.046 (inactive) | 0.001 (inactive) | 0.018 (inactive) | -0.027 (inactive) | 0.008 (inactive) | 0.069 (inactive) | 0.034 (inactive) | 0.01 (inactive) | -0.11 (inactive) | -0.219 (active) | 0.003 (inactive) | 0.02 (inactive) | 0.038 (inactive)
TTL (UniProt Q8NG68) | -0.045 (inactive) | -0.082 (inactive) | -0.049 (inactive) | -0.062 (inactive) | 0.056 (inactive) | -0.115 (inactive) | -0.008 (inactive) | 0.017 (inactive) | 0.018 (inactive) | 0.03 (inactive) | -0.027 (inactive) | -0.376 (active) | 0.021 (inactive) | 0.057 (inactive) | 0.138 (inactive)
TRIP13 (UniProt Q15645) | -0.002 (inactive) | -0.031 (inactive) | 0.003 (inactive) | 0.049 (inactive) | 0.046 (inactive) | -0.065 (inactive) | 0.007 (inactive) | 0.026 (inactive) | 0.002 (inactive) | -0.031 (inactive) | 0.002 (inactive) | -0.472 (active) | 0.061 (inactive) | -0.002 (inactive) | 0.022 (inactive)
TMEM87B (UniProt Q96K49) | 0.008 (inactive) | 0.086 (inactive) | -0.006 (inactive) | -0.02 (inactive) | 0.023 (inactive) | -0.012 (inactive) | -0.011 (inactive) | -0.016 (inactive) | -0.019 (inactive) | -0.048 (inactive) | -0.024 (inactive) | 0.018 (inactive) | 0.026 (inactive) | -0.037 (inactive) | -0.097 (inactive)
TOX4 (UniProt O94842) | -0.056 (inactive) | -0.019 (inactive) | 0.001 (inactive) | 0.073 (inactive) | 0.009 (inactive) | -0.018 (inactive) | -0.02 (inactive) | -0.017 (inactive) | 0.017 (inactive) | 0.034 (inactive) | -0.021 (inactive) | -0.018 (inactive) | -0.037 (inactive) | -0.025 (inactive) | -0.006 (inactive)
TMPO (UniProt P42166) | 0.05 (inactive) | -0.178 (inactive) | -0.069 (inactive) | -0.036 (inactive) | 0.029 (inactive) | -0.041 (inactive) | -0.018 (inactive) | 0.035 (inactive) | 0.031 (inactive) | -0.006 (inactive) | 0.037 (inactive) | -0.569 (active) | -0.057 (inactive) | 0.009 (inactive) | -0.029 (inactive)
TRAPPC9 isoform 2 (UniProt Q96Q05) | 0.034 (inactive) | 0.005 (inactive) | -0.051 (inactive) | -0.011 (inactive) | 0.068 (inactive) | -0.07 (inactive) | 0.026 (inactive) | 0 (inactive) | -0.011 (inactive) | -0.073 (inactive) | 0.005 (inactive) | -0.375 (active) | 0.046 (inactive) | 0 (inactive) | -0.049 (inactive)
TRIM65 (UniProt Q6PJ69) | -0.025 (inactive) | -0.008 (inactive) | -0.059 (inactive) | -0.021 (inactive) | 0.005 (inactive) | -0.016 (inactive) | -0.004 (inactive) | 0 (inactive) | 0.08 (inactive) | -0.017 (inactive) | 0.018 (inactive) | -0.094 (inactive) | -0.006 (inactive) | 0.002 (inactive) | -0.009 (inactive)
